The campaign covered roughly 310,000 compounds. About 1,200 (0.39%) were called active. How the calls were made is not given here. A selection follows. Results with a measured potency or affinity are listed apart.
The compounds below were run against Large T antigen (Simian virus 40) (UniProt P03070) (assay: TAg ATPase/helicase activity blockers – biochemical (AID 1903)). Conditions: SV40 large T antigen ATPase/helicase inhibition assay; at 20 µM; stronger effect = higher value.
Large T antigen (Simian virus 40), sequence (P03070 whole entry, looked up): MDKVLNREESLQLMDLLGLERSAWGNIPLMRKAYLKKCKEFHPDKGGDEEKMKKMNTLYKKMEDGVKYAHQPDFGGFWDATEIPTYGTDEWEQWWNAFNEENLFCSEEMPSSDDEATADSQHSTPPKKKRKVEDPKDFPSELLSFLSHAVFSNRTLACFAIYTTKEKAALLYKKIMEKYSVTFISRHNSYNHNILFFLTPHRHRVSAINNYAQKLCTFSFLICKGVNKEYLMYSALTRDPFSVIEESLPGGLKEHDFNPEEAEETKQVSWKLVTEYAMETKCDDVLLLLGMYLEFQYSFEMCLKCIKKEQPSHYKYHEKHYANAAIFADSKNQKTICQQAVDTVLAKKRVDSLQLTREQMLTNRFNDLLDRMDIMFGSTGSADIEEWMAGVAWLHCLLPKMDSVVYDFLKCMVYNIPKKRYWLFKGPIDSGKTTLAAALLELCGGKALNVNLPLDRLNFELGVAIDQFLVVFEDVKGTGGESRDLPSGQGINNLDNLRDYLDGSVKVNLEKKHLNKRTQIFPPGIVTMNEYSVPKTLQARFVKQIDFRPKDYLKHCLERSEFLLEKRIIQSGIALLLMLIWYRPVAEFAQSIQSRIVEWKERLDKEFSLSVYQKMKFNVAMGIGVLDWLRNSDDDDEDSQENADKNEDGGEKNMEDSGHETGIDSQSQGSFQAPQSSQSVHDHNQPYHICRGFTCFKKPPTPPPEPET

inhibition, inactive:
COCCNC(=O)CN1CCC(NC(=O)Nc2ccc(C(F)(F)F)cc2)CC1 27.4%, Cc1cc(C)nc(NNC2=CC(=[N+]3CCCCC3)CC(C)(C)C2)n1 3.95%, CNC(=O)COC(=O)CNC(=O)c1cc(Cl)cc([N+](=O)[O-])c1 6.1%, C=CCn1c(SCc2cccc(OC)c2)nnc1-c1ccncc1 5.97%, CCc1ccc(C2CC(c3ccc(Cl)cc3)=NNC2=O)cc1 (configuration not stated) -1.48%, Cc1ccnc(N2C3CCC2CC(O)(c2ccccc2)C3)n1 (configuration not stated) 2.55%, COc1ccccc1N1CCN(c2nccc(C)n2)CC1 11.9%, O=c1c2ccccc2c(C=Nc2ccccc2O)c(O)n1-c1nccs1 15.8%, O=C1CCCN1c1nccs1 4.21%, O=C(NCCc1c[nH]c2ccccc12)C1CCN(S(=O)(=O)c2ccccc2F)CC1 10.5%, COc1ccc(S(=O)(=O)Cc2ccc(C(=O)NCc3ccccc3)o2)cc1 7.39%, Cc1c([N+](=O)[O-])cc(S(=O)(=O)Nc2ccncc2)cc1[N+](=O)[O-] 1.66%, COc1ccc(/C=C/CN2CCN(Cc3ccc(F)cc3)C(CCO)C2)cc1 (configuration not stated) 10.1%, O=C1NC(=O)N(c2ccccc2)C1=O 28.5%, CCOC(=O)C1=C(C)N(c2ccc(C)c(C)c2)C(=O)/C1=C\c1ccco1 7.58%, O=C1/C(=C\c2ccco2)SC(=S)N1c1ccccc1 21.4%, O=C1NC(=S)N/C1=C/C=C/c1ccccc1 -22.6%, COC(=O)C1=C(C)N(c2ccc(C)c(C)c2)/C(=C/c2ccco2)C1=O 13.5%, O=C1S/C(=C\C=C\c2ccco2)C(=O)N1c1ccccc1 20.3%, Nc1ccc2c3c(cccc13)C(=O)N(c1ccccc1)C2=O 6.29%, O=C1N/C(=C/c2ccc(N3CCCC3)cc2)C(=O)N1c1ccccc1 1.12%, O=C(OCc1ccccc1)N1CCOCCN(C(=O)OCc2ccccc2)CCOCC1 0.08%, c1ccc(N2CCN(c3nc(-c4cccs4)nc4ccccc34)CC2)cc1 17.6%, COC(=O)c1cccc(C(=O)N2CCCC(C(=O)c3ccccc3OC)C2)c1 (configuration not stated) 2.9%, Cc1ccccc1CCNC(=O)Cn1ccc2cc(S(=O)(=O)N3CCCC3)ccc21 11.1%, CCN(Cc1ccccc1)C(=O)CCS(=O)(=O)c1ccc2c(c1)NC(=O)CO2 6.63%, COc1ccc(/C=N/NC(=O)C(C)n2nnc3ccccc32)cc1OC (configuration not stated) -3.35%, COc1ccc(Cn2nnc3ccccc32)cc1 0.77%, CN(C)c1ccc(/C=N/NC(=O)Cn2nnc3ccccc32)cc1 14.7%, COc1ccc(/C=N/NC(=O)CCn2nnc3ccccc32)cc1 3.72%, COc1cccc(/C=N/NC(=O)CCn2nnc3ccccc32)c1 9.43%, COc1cc(Cn2nnc3ccccc32)cc(Br)c1O 29.6%, COc1cccc(/C=N/NC(=O)C(C)n2nnc3ccccc32)c1 (configuration not stated) 23.4%, COc1cccc(/C=N\NC(=O)Cn2nnc3ccccc32)c1O 34.8%, O=C(Cn1ccc2ccccc2c1=O)NCC(=O)N1CCN(c2ccccc2F)CC1 5.42%, CC(=O)Nc1ccccc1OC(C)C(=O)N1CC(C)CC(C)C1 (configuration not stated) 2.89%, CCOc1ccc(NC(=O)N2CCC(n3nnc4cc(C)ccc43)CC2)cc1 -5.9%, Cn1c(=O)cc(SCC(=O)Nc2ccccn2)c2ccccc21 18.7%, COC(=O)c1ccccc1NC(=O)N1CCN(S(C)(=O)=O)CC1 5.14%, CCNC(=S)N(CCc1ccccc1C)Cc1cc2cc(OC)c(OC)cc2[nH]c1=O 2.57%, COc1ccc(N(CC(=O)NCc2ccc(F)cc2)C(=O)c2snc(C(N)=O)c2N)cc1OC 5.71%, CSc1ccc(C#N)cc1NC(=O)c1cccnc1Cl 1.02%, C/C(=N\NC(=O)Cn1ccc(C(F)(F)F)n1)c1ccc(N2CCOCC2)cc1 5.06%, COc1ccc(/C=N/NC(=O)CCc2c(C)n[nH]c2C)cc1O 33.9%, CCOc1cc(/C=N/NC(=O)CCn2nc(C)cc2C)ccc1O 33.9%, COc1ccc(/C=N/NC(=O)Cn2nnc3ccccc32)cc1OC 9.9%, COc1ccc(O)c(/C=N\NC(=O)CCn2nnc3ccccc32)c1 9.4%, COc1cc(/C=N/NC(=O)CCn2c3ccccc3c3ccccc32)ccc1O 13.3%, COc1ccc(/C=N/NC(=O)CCc2c(C)n[nH]c2C)cc1OC 0.79%, COc1cc(/C=N\NC(=O)Cn2nnc3ccccc32)cc(OC)c1OC 4.84%, COc1ccc(/C=N/NC(=O)CCn2nc(C)cc2C)cc1O 32.7%, CC1CCCN(C(=O)N2c3ccccc3Sc3ccccc32)C1 (configuration not stated) 6.24%, CCOC(=O)c1c(-c2ccccc2)csc1NC(=O)c1ccc(S(=O)(=O)N2CCOCC2)cc1 11.2%, C=CCn1c(COc2ccc(Cl)cc2)nnc1SCC(=O)Nc1ccc(S(N)(=O)=O)cc1 -7.84%, COc1cccc2cc(-c3nnc(-c4ccccc4)o3)c(=O)oc12 3.9%, COC(CN(C)C(C(=O)NC1CCCCC1)c1ccccc1)OC (configuration not stated) -3.44%, Cc1cc(C)cc(NC(=O)Nn2cnnc2)c1 14.3%, CCCCN(Cc1ccccc1)C(=O)CCN1C(=O)C2C3C=CC(C3)C2C1=O (configuration not stated) 8.63%, Cc1cc([N+](=O)[O-])ccc1NC(=O)c1cncc(Br)c1 12.5%, COC(=O)c1ccc(S(=O)(=O)c2ccc(Cl)cc2)c(N)c1 13.4%, COC(=O)c1ccc(C(=O)NC2CCSc3ccccc32)cc1 (configuration not stated) 6.81%, CC(C)CCN1CCN=C1Nc1ccccc1 0.58%

— PubChem BioAssay AID1903 (Southern Research Specialized Biocontainment Screening …, 2009)
